Test system: TDF
Experiment: cell number relative to DMSO (% of DMSO); higher = more cells (less growth inhibition / toxicity)
Details: concentration: 10 µM; 24 h
In short: (§1)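 H1.0 nuclear intensity or cell number is stated as percent of the plate control, based on the median of replicates, and HCC1569 values were smoothed for positional effects. These came from HCC1569 and TDF cells treated with compounds at 10 µM for 24 h at 37 °C in triplicate, then fixed in 3.7% formaldehyde and stained with a rabbit anti-H1.0 antibody, an AlexaFluor 647 secondary and DAPI.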
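Throughout, for H1.0 immunofluorescence intensity relative to DMSO: TDF is a line of transformed human dermal fibroblasts of mesenchymal origin.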
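Throughout, for cell number relative to DMSO: TDF denotes transformed human dermal fibroblasts of mesenchymal origin.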

| SMILES | cell number |
| --- | --- |
| CC(=O)NC(C(=O)O)C(C)(C)SN=O (stereo not drawn) [S-Nitroso-N-acetylpenicillamine] | 109 |
| O=C(Nc1cc(C(F)(F)F)cc(C(F)(F)F)c1)c1cc(Cl)ccc1O | 52.7 |
| O=C1CC(c2ccc(O)c(O)c2)Oc2c1ccc(OC1OC(CO)C(O)C(O)C1O)c2O (stereo not drawn) [Flavanomarein] | 98.6 |
| COc1cc(SC)ccc1C(=O)N1CCC(Cc2ccccc2)CC1 [p38 MAP Kinase Inhibitor VI, JX401] | 101 |
| CC1CCC2(C(=O)O)CCC3(C)C(=CCC4C5(C)CCC(O)C(C)(C)C5CCC43C)C2C1C (stereo not drawn) [Ursolic acid] | 101 |
| CN1CCN(C2=Nc3ccccc3Sc3ccc(Cl)cc32)CC1 [Clothiapine] | 88.9 |
| COc1cc2c3cc1Oc1cc(ccc1O)CC1c4c(cc(OC)c(O)c4Oc4ccc(cc4)CC3N(C)CC2)CC[N+]1(C)C (single isomer, unassigned; (+)) [(+)-Tubocurarine chloride] | 92.5 |
| CCCCCC(O)C=CC1=C(CC=CCCCC(=O)O)C(=O)CC1 (stereo not drawn) [Prostaglandin B2] | 109 |

Test system: TDF
Experiment: H1.0 immunofluorescence intensity relative to DMSO (% of DMSO); higher = stronger H1.0 induction, active = 120 or more
Details: concentration: 10 µM; 24 h
In short: as §1

| SMILES | H1.0 immunofluorescence intensity |
| --- | --- |
| CCCCCCCCCCCCCCCC(=O)OC1C(SC)OC(C(NC(=O)C2CC(CCC)CN2C)C(C)Cl)C(O)C1O.Cl (stereo not drawn) [Clindamycin palmitate.HCl] | 93.3 (inactive) |
| CCC=CCC=CCC=CCC=CCC=CCCCC(=O)O [Eicosapentaenoic acid] | 103 (inactive) |
| CC(C)[N+]1(C)C2CCC1CC(OC(=O)C(CO)c1ccccc1)C2.[Br-] (stereo not drawn) [Ipratropium.Br] | 91.5 (inactive) |
| CC(C=CC1=C(C)CCCC1(C)C)=CC=CC(C)=CC(=O)O [13-cis Retinoic acid] | 92.9 (inactive) |
| O=C(Oc1cc(S(=O)(=O)c2ccccc2)ccc1[N+](=O)[O-])c1ccc(Cl)cc1 [2-nitro-5-(phenylsulfonyl)phenyl 4-chlorobenzoate] | 96.7 (inactive) |
| O=C(NC(Cc1ccccc1)C(=O)CCl)OCc1ccccc1 [Z-L-Phe chloromethyl ketone] | 120 (inactive) |
| O=c1c(-c2ccc(O)cc2)coc2cc(O)ccc12 [Daidzein] | 92.4 (inactive) |
| COc1cc2c3cc1Oc1cc(ccc1O)CC1c4c(cc(OC)c(O)c4Oc4ccc(cc4)CC3N(C)CC2)CC[N+]1(C)C.Cl.[Cl-] (single isomer, unassigned; (+)) [(+)-Tubocuraraine chloride] | 93.2 (inactive) |
| Brc1ccc(C2CN3CCSC3=N2)cc1.O=C(O)C(=O)O (stereo not drawn) [S(-)-p-Bromotetramisole oxalate] | 99.6 (inactive) |
| CN(C)CCC=C1c2ccccc2CCc2ccccc21.Cl [Amitriptyline.HCl] | 99.6 (inactive) |
| CC(=O)Oc1cc(C(C)C)c(OCCN(C)C)cc1C.Cl [Moxisylyte hydrochloride] | 91.4 (inactive) |
| COc1ccc(C2CC(=O)c3c(O)cc(OC4OC(CO)C(O)C(O)C4OC4OC(C)C(O)C(O)C4O)cc3O2)cc1O (stereo not drawn) [Neohesperidin] | 107 (inactive) |
| O=c1ccc2cc3ccoc3cc2o1 [7H-furo[3,2-g]chromen-7-one] | 90.3 (inactive) |
| CCCCCC(=O)C=CC1C(O)CC(O)C1CC=CCCCC(=O)O (stereo not drawn) [15-keto-prostaglandin F2a] | 92.9 (inactive) |
| CC[N+](CC)(CC)CCOc1cccc(OCC[N+](CC)(CC)CC)c1OCC[N+](CC)(CC)CC.[I-].[I-].[I-] [Gallamine triethiodide] | 98.8 (inactive) |
| Cl.Cl.Fc1ccc(C(c2ccc(F)cc2)N2CCN(CC=Cc3ccccc3)CC2)cc1 [Flunarizine.2HCl] | 92.2 (inactive) |
| Cl.NCCS [Cysteamine hydrochloride] | 91.2 (inactive) |
| COc1cc2nc(N3CCN(C(=O)C4COc5ccccc5O4)CC3)nc(N)c2cc1OC (stereo not drawn) [Doxazosin] | 100 (inactive) |
| CC1C(NC(=O)C(=NOC(C)(C)C(=O)O)c2csc(N)n2)C(=O)N1S(=O)(=O)O (stereo not drawn) [Aztreonam] | 93.1 (inactive) |
| CC(C)=CCCC(C)=CCOc1ccc2ccc(=O)oc2c1 [Auraptene] | 103 (inactive) |

— the supplement of paper PMC7156485
